According to PubChem BioAssay (NCATS):
Records with an inconclusive call do not appear. Active and inactive are the calls of the source. Calls follow the shape of the dose curve; as a rule, active = well fitted cell-killing curve with a large enough effect; inconclusive = small, poorly fitted or top-dose-only effect, or effect the other way; inactive = no such curve, though single readings can be large or run the other way.

How the values were obtained:
[1] = Quantitative High-Throughput drug screen in 47 multiple myeloma cell lines against the NCATS MIPE library collection: LP1_DSMZ cell viability assay (AID 1918982); also: nearly all actives have a fitted effect of over 35% in size
Summary of the method: (§1)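 Plated at 500 cells per well, myeloma lines received MIPE 4.0 compounds by pin tool. Following 48 h culture at 37 °C, CellTiter-Glo luminescence gave viability relative to DMSO and media-only controls.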

[2] = Quantitative High-Throughput drug screen in 47 multiple myeloma cell lines against the NCATS MIPE library collection: KMS28PE_JCRB cell viability assay (AID 1918983); also: nearly all actives have a fitted effect of over 35% in size
Summary of the method: as §1

[3] = Quantitative High-Throughput drug screen in 47 multiple myeloma cell lines against the NCATS MIPE library collection: KMS34_JCRB cell viability assay (AID 1918985); also: nearly all actives have a fitted effect of over 40% in size
Summary of the method: as §1

[4] = Quantitative High-Throughput drug screen in 47 multiple myeloma cell lines against the NCATS MIPE library collection: OCIMY7_PLB cell viability assay (AID 1918987); also: nearly all actives have a fitted effect of over 65% in size
Summary of the method: as §1

[5] = Quantitative High-Throughput drug screen in 47 multiple myeloma cell lines against the NCATS MIPE library collection: OCIMY5_PLB cell viability assay (AID 1918988); also: nearly all actives have a fitted effect of over 65% in size
Summary of the method: as §1

[6] = Quantitative High-Throughput drug screen in 47 multiple myeloma cell lines against the NCATS MIPE library collection: U266_ATCC cell viability assay (AID 1919864); also: nearly all actives have a fitted effect of over 35% in size
Summary of the method: as §1

[7] = Quantitative High-Throughput drug screen in 47 multiple myeloma cell lines against the NCATS MIPE library collection: XG6_PLB cell viability assay (AID 1919865); also: nearly all actives have a fitted effect of over 40% in size
Summary of the method: as §1

[8] = Quantitative High-Throughput drug screen in 47 multiple myeloma cell lines against the NCATS MIPE library collection: XG1_PLB cell viability assay (AID 1919866); also: nearly all actives have a fitted effect of over 35% in size
Summary of the method: as §1

[9] = Quantitative High-Throughput drug screen in 47 multiple myeloma cell lines against the NCATS MIPE library collection: VP6_DJ cell viability assay (AID 1919867); also: nearly all actives have a fitted effect of over 40% in size
Summary of the method: as §1

[10] = Quantitative High-Throughput drug screen in 47 multiple myeloma cell lines against the NCATS MIPE library collection: PCM6_Riken cell viability assay (AID 1919870); also: nearly all actives have a fitted effect of over 30% in size
Summary of the method: as §1

[11] = Quantitative High-Throughput drug screen in 47 multiple myeloma cell lines against the NCATS MIPE library collection: RPMI8226_ATCC cell viability assay (AID 1919871); also: nearly all actives have a fitted effect of over 30% in size
Summary of the method: as §1

[12] = Quantitative High-Throughput drug screen in 47 multiple myeloma cell lines against the NCATS MIPE library collection: OPM2_DSMZ cell viability assay (AID 1919872); also: nearly all actives have a fitted effect of over 30% in size
Summary of the method: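 Myeloma cells (500 per well) were exposed to MIPE 4.0 compounds by pin transfer and incubated 48 hours at 37C, 5% CO2. Viability was read as ATP by CellTiter-Glo luminescence, normalised to DMSO (100%) and media-only (0%) wells.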

[13] = Quantitative High-Throughput drug screen in 47 multiple myeloma cell lines against the NCATS MIPE library collection: KMS11_JCRBsus cell viability assay (AID 1919873); also: nearly all actives have a fitted effect of over 50% in size
Summary of the method: as §1

[14] = Quantitative High-Throughput drug screen in 47 multiple myeloma cell lines against the NCATS MIPE library collection: KMS28BM_JCRB cell viability assay (AID 1919874); also: nearly all actives have a fitted effect of over 35% in size
Summary of the method: as §1

[15] = Quantitative High-Throughput drug screen in 47 multiple myeloma cell lines against the NCATS MIPE library collection: L363_DSMZ cell viability assay (AID 1918984); also: nearly all actives have a fitted effect of over 40% in size
Summary of the method: as §1

[16] = Quantitative High-Throughput drug screen in 47 multiple myeloma cell lines against the NCATS MIPE library collection: OPM1_PLB cell viability assay (AID 1918989); also: nearly all actives have a fitted effect of over 40% in size
Summary of the method: as §1

[17] = Quantitative High-Throughput drug screen in 47 multiple myeloma cell lines against the NCATS MIPE library collection: PE2_PLB cell viability assay (AID 1919869); also: nearly all actives have a fitted effect of over 35% in size
Summary of the method: as §1

[18] = Quantitative High-Throughput drug screen in 47 multiple myeloma cell lines against the NCATS MIPE library collection: SKMM1_PLB cell viability assay (AID 1919863); details: SKMM1 myeloma viability, CellTiter-Glo ATP, 48 h; viability: hits give low values; also: nearly all actives have a fitted effect of over 35% in size; as to viability: series mostly up to about 46 µM
Summary of the method: as §1

[19] = Quantitative High-Throughput drug screen in 47 multiple myeloma cell lines against the NCATS MIPE library collection: UTMC2_PLB cell viability assay (AID 1919868); also: nearly all actives have a fitted effect of over 55% in size
Summary of the method: as §1
Potency is read from the fitted curve at half-maximal effect.

CC(C)C[C@H](NC(=O)[C@H](Cc1ccccc1)NC(=O)c1cnccn1)B(O)O
active: Potency [1] 0.0118 µM | Potency [2] 0.0093 µM | Potency [3] 0.0083 µM | Potency [4] 0.001 µM | Potency [5] 0.0047 µM | Potency [6] 0.0093 µM | Potency [7] 0.0074 µM | Potency [8] 0.0105 µM | Potency [9] 0.0074 µM | Potency [10] 0.0105 µM | Potency [11] 0.0187 µM | Potency [12] 0.0264 µM | Potency [13] 0.0083 µM | Potency [14] 0.0132 µM

CN(C)C(=O)COC(=O)Cc1ccc(OC(=O)c2ccc(N=C(N)N)cc2)cc1
active: Potency [15] 5.26 µM | Potency [16] 0.418 µM | Potency [6] 26.4 µM | Potency [7] 5.26 µM | Potency [17] 5.26 µM
inactive: Potency [1] | Potency [2] | Potency [9] | Potency [12] | Potency [13]

CNC[C@H](O)c1ccc(O)c(O)c1
inactive: Potency [15] | Potency [8] | Potency [10]
active: Potency [1] 30.3 µM | Potency [2] 13.6 µM | Potency [3] 30.3 µM | Potency [18] 12.1 µM | Potency [6] 38.2 µM | Potency [12] 13.6 µM | Potency [13] 19.1 µM | Potency [14] 21.5 µM

COc1c(O)cc2c(c1O)[C@@H]1O[C@H](CO)[C@@H](O)[C@H](O)[C@H]1OC2=O
inactive: Potency [1] | Potency [2] | Potency [15] | Potency [4] | Potency [5] | Potency [6] | Potency [9] | Potency [17] | Potency [10] | Potency [11] | Potency [13] | Potency [14]

CCN(CCO)CCCC(C)Nc1ccnc2cc(Cl)ccc12 (stereo not drawn)
inactive: Potency [1] | Potency [2] | Potency [15] | Potency [3] | Potency [5] | Potency [6] | Potency [8] | Potency [9] | Potency [10] | Potency [11] | Potency [12] | Potency [13] | Potency [14]

O=Nc1c(-c2c(O)[nH]c3cc(Br)ccc23)[nH]c2ccccc12
active: Potency [1] 13.2 µM | Potency [2] 23.5 µM | Potency [15] 4.69 µM | Potency [3] 3.32 µM | Potency [4] 1.87 µM | Potency [5] 7.43 µM | Potency [16] 5.26 µM | Potency [18] 20.9 µM | Potency [6] 16.6 µM | Potency [7] 3.32 µM | Potency [8] 5.9 µM | Potency [9] 5.26 µM | Potency [17] 5.26 µM | Potency [10] 3.32 µM | Potency [11] 18.7 µM | Potency [12] 20.9 µM | Potency [13] 3.72 µM

O=C(CS(=O)Cc1ccco1)NCC=CCOc1cc(CN2CCCCC2)ccn1 (stereo not drawn)
inactive: Potency [1] | Potency [2] | Potency [15] | Potency [3] | viability [18] 134% | Potency [6] | Potency [17] | Potency [12] | Potency [13] | Potency [14]
active: Potency [7] 14.8 µM | Potency [9] 16.6 µM

CN(C)c1ccc2nc3ccc(=[N+](C)C)cc-3sc2c1
active: Potency [1] 4.69 µM | Potency [2] 5.9 µM | Potency [15] 3.72 µM | Potency [3] 0.59 µM | Potency [4] 2.35 µM | Potency [5] 0.526 µM | Potency [16] 3.72 µM | Potency [18] 1.66 µM | Potency [6] 8.33 µM | Potency [8] 1.32 µM | Potency [9] 1.32 µM | Potency [17] 3.72 µM | Potency [10] 1.05 µM | Potency [13] 2.64 µM | Potency [14] 2.96 µM

O=C(c1ccccc1)c1ccc2n1CCC2C(=O)O (stereo not drawn)
inactive: Potency [1] | Potency [2] | Potency [15] | Potency [3] | viability [18] 105% | Potency [11] | Potency [12]
active: Potency [4] 7.43 µM | Potency [5] 0.743 µM | Potency [6] 3.72 µM | Potency [8] 9.35 µM | Potency [9] 9.35 µM | Potency [19] 14.8 µM | Potency [17] 9.35 µM | Potency [10] 10.5 µM | Potency [13] 13.2 µM | Potency [14] 23.5 µM

C[C@]12CCC(=O)C=C1CC[C@@H]1[C@H]2[C@@H](O)C[C@@]2(C)[C@H]1CC[C@]2(O)C(=O)CO
active: Potency [7] 18.7 µM | Potency [9] 14.8 µM | Potency [11] 0.418 µM | Potency [13] 0.187 µM
inactive: Potency [1] | Potency [2] | Potency [15] | Potency [5] | Potency [16] | Potency [17] | Potency [12] | Potency [14]

CC(C)(S)[C@@H](N)C(=O)O
inactive: Potency [1] | Potency [2] | Potency [15] | Potency [4] | viability [18] 133% | Potency [7] | Potency [8] | Potency [9] | Potency [17] | Potency [10] | Potency [12] | Potency [13]

Cc1cc(=O)c2c(O)c3c(O)cc(=O)c4c3c3c(cc(O)c1c23)C(C)(C)C=4O
active: Potency [1] 5.9 µM | Potency [2] 6.62 µM | Potency [15] 0.743 µM | Potency [3] 13.2 µM | Potency [5] 8.33 µM | Potency [6] 26.4 µM | Potency [8] 1.05 µM | Potency [9] 0.469 µM | Potency [19] 0.296 µM | Potency [17] 0.296 µM | Potency [10] 1.87 µM | Potency [11] 1.48 µM | Potency [12] 13.2 µM

C[C@H](Cc1ccc(O)c(O)c1)[C@@H](C)Cc1ccc(O)c(O)c1
active: Potency [1] 18.7 µM | Potency [15] 6.62 µM | Potency [3] 16.6 µM | Potency [5] 16.6 µM | Potency [16] 26.4 µM | Potency [18] 18.7 µM | Potency [6] 16.6 µM | Potency [7] 11.8 µM | Potency [8] 20.9 µM | Potency [9] 16.6 µM | Potency [17] 11.8 µM | Potency [10] 18.7 µM | Potency [11] 10.5 µM | Potency [12] 18.7 µM | Potency [13] 18.7 µM | Potency [14] 23.5 µM
inactive: Potency [2]

CCC1=C(C)CN(C(=O)NCCc2ccc(S(=O)(=O)NC(=O)NC3CCC(C)CC3)cc2)C1=O (stereo not drawn)
inactive: Potency [1] | Potency [2] | Potency [15] | Potency [3] | Potency [5] | Potency [6] | Potency [8] | Potency [9] | Potency [17] | Potency [10] | Potency [12] | Potency [13] | Potency [14]
